Data: PubChem BioAssay (EPA / NIEHS)
Records with an inconclusive call do not appear. The source made the active and inactive calls. How the source made its calls: active means hit-call score of the fitted dose curve at least 0.9, where 1 is the maximum; inactive means score below 0.9.

read-out: Cytochrome P450 2C9 (Homo sapiens) (UniProt P11712); test: CLD_CYP2C9_48hr: CellzDirect (CLD) Gene Expression Assay for xenobiotic metabolism (CYP2C9) at 48 hours (AID 2283701)
Description: CLD_48hr is a cell-based, multiplexed-readout assay that uses hepatocyte, a human liver primary cell, with measurements taken at 48 hours after chemical dosing in a 96-well plate.CLD_CYP2C9_48hr is one of 16 assay component(s) measured or calculated from the CLD_48hr assay. It is designed to make measurements of mRNA induction, a form of inducible reporter, as detected with chemiluminescence signals by Quantitative Nuclease Protection Assay (qNPA) technology.Data from the assay component CLD_CYP2C9_48hr was analyzed at the endpoint, CLD_CYP2C9_48hr, in the positive analysis fitting direction relative to DMSO as the negative control and baseline of activity. Using a type of inducible reporter, gain-of-signal activity can be used to understand changes in the reporter gene as they relate to the gene CYP2C9. Furthermore, this assay endpoint can be referred to as a primary readout. To generalize the intended target to other relatable targets, this assay endpoint is annotated to the cyp intended target family, where subfamily is xenobiotic metabolism.
Human hepatocyte cultures were treated daily for two consecutive days with fresh dosing solutions containing appropriate concentrations of the 320 ToxCast chemicals (chemical identities were blinded to CellzDirect and other ToxCast collaborators), vehicle control (0.2% DMSO), and positive control inducers as summarized in Table 1. Due to the large number of treatment groups and chemicals examined, the ToxCast chemicals were divided into two groups (spanning two independent cultures of hepatocytes from separate donor preparations (Hu778: ToxCast plates 1 and 2; Hu776: ToxCast plates 3 and 4). Each preparation of human hepatocyte cultures was treated with respective vehicle control, medium only control, set of six positive controls/reference chemicals for the five hepatic receptor pathways, and a subset of eight of the ToxCast chemicals (indoxacarb, pyrithiobac-sodium, norflurazon, cyhalofop-butyl, methomyl, thiram, acetochlor, and propiconazole). These replicate data, coupled with internal replicates designed within the blinded ToxCast chemical library, provided additional data to evaluate interindividual differences between hepatocyte preparations and their potential impact on chemical profiles.Cell morphology and integrity were evaluated using phase-contrast microscopy as an indicator of hepatocyte cell health (Tyson & Green, 1987). Cultures for each treatment group (i.e., media, vehicle [0.2% DMSO], positive control inducers [multiple concentrations], and the ToxCast chemicals [multiple concentrations]) were observed and cell morphology was assessed relative to vehicle control cultures at each harvest time point (0, 6, 24, or 48 h). […] Images were evaluated at the conclusion of the study to assess changes in cell integrity and account for the effects of chemical exposure on uncharacteristic changes in concentration-dependent gene expression profiles. The results from these determinations of apparent cytotoxicity were annotated (yes/no) alongside the corresponding qNPA data for reference.At the conclusion of each treatment period, hepatocyte cultures (96-well) were washed with 1 volume of HBSS, lysed by addition of 25 ul ArrayPlate lysis buffer (HTG, Tucson, AZ), and 70 ul/well of Denaturation Oil, denatured by incubation at 95C for 10 min, and frozen at approximately -70C until analysis by nuclease protection assay (qNPA) (Roberts et al., 2007). For qNPA analysis, cell lysates were thawed at 50C for approximately 30 min, qNPA probes were added, and samples were incubated at 95C for 10 min to begin the detection process by denaturing the target RNA, dissociating the duplexes and secondary structure hybridization. At the conclusion of the hybridization period, S1 nuclease reagent was added to each sample to digest all nonprotected nucleotides at 50C for 60-90 min. […]

| Compound | outcome |
| --- | --- |
| Cc1ccn2nc(S(=O)(=O)Nc3c(F)cccc3F)nc2n1 | inactive |
| CC(C)=CC1C(C(=O)OCN2C(=O)C3=C(CCCC3)C2=O)C1(C)C (configuration not stated) | inactive |
| COc1cc(OC)nc(Sc2cccc(Cl)c2C(=O)O)n1 | inactive |
| CON=C(C(=O)OC)c1ccccc1CON=C(C)c1cccc(C(F)(F)F)c1 | inactive |
| CCOC(=O)COc1cc(-c2nn(C)c(OC(F)F)c2Cl)c(F)cc1Cl | inactive |
| CCOP(=O)(SC(C)CC)N1CCSC1=O (configuration not stated) | inactive |
| CN(C)C(=O)Nc1cccc(C(F)(F)F)c1 | inactive |
| CSc1nnc(C(C)(C)C)c(=O)n1N | inactive |
| CNc1cnn(-c2cccc(C(F)(F)F)c2)c(=O)c1Cl | inactive |
| O=c1ccc(=O)[nH][nH]1 | inactive |
| CC(COc1ccc(Oc2ccccc2)cc1)Oc1ccccn1 (configuration not stated) | inactive |
| CCC(=NOC/C=C/Cl)C1=C(O)CC(C2CCOCC2)CC1=O (configuration not stated) | inactive |
| CCOP(=S)(OCC)Oc1ccc2c(C)c(Cl)c(=O)oc2c1 | inactive |
| CC(=NC#N)N(C)Cc1ccc(Cl)nc1 | inactive |
| CNC(=O)ON=C(SC)C(=O)N(C)C | inactive |
| CCOP(=S)(OCC)OC(Cl)C(Cl)(Cl)Cl (configuration not stated) | inactive |
| CCc1cccc(C)c1N(C(=O)CCl)C(C)COC (configuration not stated) | inactive |
| CN1COCN(Cc2cnc(Cl)s2)C1=N[N+](=O)[O-] | inactive |
| Cc1cc(C2CC2)nc(Nc2ccccc2)n1 | inactive |

| Compound | outcome |
| --- | --- |
| C#CCC1=C(C)C(OC(=O)C2C(C=C(C)C)C2(C)C)CC1=O (configuration not stated) | inactive |
| CCOP(=S)(OCC)SCCSCC | inactive |
| CCCCSP(=O)(SCCCC)SCCCC | inactive |
| CCCSP(=O)(OCC)Oc1ccc(Br)cc1Cl (configuration not stated) | inactive |
| COc1ccc(C(=CC(=O)N2CCOCC2)c2ccc(Cl)cc2)cc1OC | inactive |
| CSc1nc(NC(C)C)nc(NC(C)C)n1 | inactive |
| COc1cccc(C(=O)NN(C(=O)c2cc(C)cc(C)c2)C(C)(C)C)c1C | inactive |
| CCOP(=O)(OCC)Oc1cc(C)nc(C(C)C)n1 | inactive |
| CCCSP(=O)(OCC)SCCC | inactive |
| CCc1cccc(CC)c1N(COC)C(=O)CCl | inactive |
| CC(C)[C@H](C(=O)O[C@H](C#N)c1cccc(Oc2ccccc2)c1)c1ccc(Cl)cc1 | inactive |
| C#CC(C)(C)NC(=O)c1cc(Cl)cc(Cl)c1 | inactive |
| CCOP(=O)(NC(C)C)Oc1ccc(SC)c(C)c1 (configuration not stated) | inactive |
| CC(C)N(C(=O)SCC(Cl)=C(Cl)Cl)C(C)C | inactive |
| CCOP(=S)(Oc1cnc(C(C)(C)C)nc1)OC(C)C (configuration not stated) | inactive |
| COP(=O)(OC)SCn1c(=O)oc2cc(Cl)cnc21 | inactive |
| CCCCOC(=O)[C@@H](C)Oc1ccc(Oc2ccc(C#N)cc2F)cc1 | inactive |
| COP(=O)(NC(C)=O)SC (configuration not stated) | inactive |
